# Records with an inconclusive call do not appear. Calls of active or inactive are those of the source. Unless noted, how the calls were made is not given here.
# How the values were obtained:
# [1] = rapamycin-like changes in RPL19A-GFP expression – cell-based, S. cerevisiae, multiplex flow cytometry, primary screen (AID 1862; in the data active means percent of DMSO control GFP below about 86%;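 further: lower values mimic rapamycin by blocking the RPL19A rise seen in DMSO cells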); settings: S. cerevisiae RPL19A-GFP strain, flow cytometry fluorescence, 3 h; at 10 µM; stronger effect = lower value
# [2] = TOR pathway GLN3 branch reporter MEP2-GFP changes – S. cerevisiae, multiplex flow cytometry, primary screen (AID 1867;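 active means GFP response, as percent of the DMSO control, above the screen-wide mean plus 3 SD, about 139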;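 further: median GFP channel fluorescence of barcode-gated MEP2-GFP cells measured by flow cytometry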); settings: S. cerevisiae MEP2-GFP strain, 3 h, at 10 µM, stronger effect = higher value
# [3] = TOR pathway RTG branch CIT2 reporter changes – S. cerevisiae, GFP fusion, multiplex flow cytometry, primary screen (AID 1870;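 active means percent response above a set limit, the screen-wide mean plus 3 SD, cut at about 130% in these data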;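 further: barcoded CIT2-GFP strain pooled with four other GFP strains with rapamycin as positive control; median GFP fluorescence per well over plate mean of DMSO wells so 100% = DMSO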); settings: S. cerevisiae CIT2-GFP expression, 3 h, at 10 µM, stronger effect = higher value
# [4] = TOR pathway LAP4-GFP level changes – S. cerevisiae, multiplex flow cytometry, primary screen (AID 1873;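 active means GFP signal, as percent of the solvent control, above the screen mean plus 3 SD, about 149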); settings: S. cerevisiae LAP4-GFP expression, 3 h, at 10 µM, stronger effect = higher value
# [5] = yeast AGP1-GFP level changes, GLN3 branch – cell-based, multiplex flow cytometry, S. cerevisiae, primary screen (AID 1887;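 active means GFP signal above the screen-wide mean plus 3 SD, that is over about 124.5% of the solvent control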;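 further: AGP1-GFP fusion strain of S. cerevisiae within a five-strain barcoded multiplex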); settings: 3 h, at 10 µM, stronger effect = higher value
# [6] = reduced mouse 2C T cell binding to pMHC/ICAM-1 vesicles – MLPCN validation set, flow cytometry, LFA-1/ICAM-1 modulator project, pilot screen (AID 2523;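 active means response below a set limit, under 55% cells CD8-positive and vesicle-bound, and CD8 cells' 90th-percentile brightness under 279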;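 on vesicle binding response: mean PE anti-B7-1 fluorescence of CD8+ cells relative to row control; 100% = QL9-loaded vesicles with DMSO vehicle in the same plate row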); settings: 2C mouse CD8+ T cells, at 7 µM, stronger effect = lower value; double positive events: measured here: CD8+/vesicle+ event percentage
# [7] = molecular target: Integrin beta-1 (Homo sapiens) + Integrin alpha-4 (Homo sapiens) (UniProt P13612+P05556); assay: alpha4beta1 integrin LIBS antibody binding reduction – U937 cells, HUTS-21 mAb, flow cytometry, validation set, VLA-4 allosteric modulator project, pilot screen (AID 2674;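 active means inhibition above 50%, about 3 SD of the validation set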;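 further: antibody binding induced by the VLA-4 ligand LDV present at three times its Kd; 0% = LDV ligand with antibody and no compound and 100% = antibody without LDV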); settings: HUTS-21 LIBS mAb binding, at 6.7 µM, stronger effect = higher value
# [8] = calorie-restriction mimetic ROS inhibitors, yeast – validation compound set, pilot screen (AID 2706;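 active means superoxide response below 65% of plate, a cut near 3 SD across the whole screen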;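 further: yeast exposed to compound for one week at 30 degrees C before staining; 100% = mean of all compound wells on the same plate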); settings: S. cerevisiae aging, superoxide DHE fluorescence; at 10 µM; stronger effect = lower value
# [9] = molecular target: Beta-adrenergic receptor kinase 1 (Homo sapiens) (UniProt P25098); assay: GRK2 binders displacing RNA aptamer, biochemical, validation, human GRK2, bead flow cytometry (AID 488806;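 active means aptamer binding inhibition above 30%, about 3 SD of noise from non-fluorescent compounds; inactive means inhibition at or below 30%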); settings: bead-bound GRK2, FAM-aptamer displacement, at 10 µM, stronger effect = higher value
# [10] = molecular target: Beta-2 adrenergic receptor (Homo sapiens) (UniProt P07550); assay: agonist-induced loss of surface beta2AR – cell-based, FAP fluorogen, flow cytometry, validation set, pilot screen (AID 504459;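 active means percent response above 42, roughly 3 SD of non-fluorescent test compounds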;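 further: agonist-driven loss of surface beta2AR via internalization measured by FAP dye flow cytometry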); settings: Am2.2-beta2AR cells, at 10 µM, stronger effect = higher value
# [11] = molecular target: AP-2 complex subunit beta (Homo sapiens) (UniProt P63010); assay: beta-arrestin/AP2 interaction blockers – biochemical, validation set, GST-AP2 beads, flow cytometry, pilot screen (AID 504541;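 active means inhibition above 54%, about 3 SD of non-fluorescent compounds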;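 further: AP2 carries R879A mutation and is captured from E. coli lysate; bead-bound FITC arrestin peptide fluorescence measuring arrestin peptide binding to AP2; 0% = DMSO wells and 100% = excess unlabeled arrestin peptide control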); settings: FITC arrestin peptide, at 10 µM, stronger effect = higher value
# [12] = cytosolic pH regulators acting via V-ATPase – S. cerevisiae, pHLuorin, HTS validation (AID 504600; in the data active means response above about 15%;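 further: plate controls were DMSO for no effect and reference compound for full effect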); settings: V-ATPase proton transport, at 10 µM, stronger effect = higher value
# [13] = system: anti-desmoglein-3 scFv antibody binding to human DSG3; assay: blockers of pathogenic pemphigus antibody–desmoglein-3 binding – biochemical, validation compound set, bead-based, flow cytometry, pilot screen (AID 588368;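 active means binding below the plate cutoff, the plate median minus 3 SD, with a reading above zero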;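 further: signal is the median channel fluorescence of bead-bound GFP antibody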); settings: Protein G beads, DSG3-Fc, scFv-GFP binding, at 10 µM, stronger effect = lower value
# [14] = system: Botulinum neurotoxin type F light chain protease (Clostridium botulinum); assay: Clostridium botulinum type F light chain protease inhibitors, microsphere substrate cleavage, validation (AID 588459); settings: multiplex microsphere protease substrate cleavage assay, flow cytometry; at 10 µM; stronger effect = higher value
# [15] = molecular target: Botulinum neurotoxin type A (Clostridium botulinum) (UniProt P0DPI0); assay: BoNT/A light chain protease inhibitors, biochemical, multiplex microsphere flow cytometry, validation set (AID 588460); settings: at 10 µM, stronger effect = higher value
# [16] = molecular target: Lethal factor (Bacillus anthracis) (UniProt P15917); assay: Bacillus anthracis lethal factor inhibition, microsphere flow cytometry protease assay, validation at 10 µM (AID 588461); settings: multiplex microsphere protease cleavage assay, stronger effect = higher value
# [17] = Nile Red efflux blockade in pump-expressing yeast – validation compound set, multiplex, phenotypic, pilot screen (AID 588506;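 active means efflux inhibition above 0.42, the validation set average plus 4 SD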;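 further: Nile Red retained in cells so higher fluorescence means more efflux inhibition; 0 = negative control wells and 1 = enniatin B 25 µM full block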); settings: S. cerevisiae pump-expressing triplex, Nile Red efflux flow cytometry; at 10 µM; stronger effect = higher value
# [18] = molecular target: ATP-binding cassette sub-family B member 6 (Homo sapiens) (UniProt Q9NP58); assay: blockers of ABCB6-driven porphyrin uptake – K562-ABCB6 cells, flow cytometry, validation set, pilot screen (AID 588550;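 active means inhibition above the screen-wide mean plus 3 SD, about 51%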;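 further: 0% = DMSO wells and 100% = benzethonium chloride 70 µM positive control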); settings: K562-ABCB6 porphyrin accumulation, 1 h, at 10 µM, stronger effect = higher value
# [19] = AML differentiation inducers, ER-HoxA9 marrow cells – cell-based, GFP/MAC1 double positive, flow cytometry, validation set, primary screen (AID 588685;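 active means differentiation response of at least 50%, scaled between solvent and reference control, from cells with both markers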;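 further: compound exposure lasts four days before antibody staining and flow analysis; 0% = DMSO wells and 100% = 5 µM fulvestrant positive control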); settings: stronger effect = higher value
# Chain of Botulinum neurotoxin type A (Clostridium botulinum) (P0DPI0 whole entry, looked up): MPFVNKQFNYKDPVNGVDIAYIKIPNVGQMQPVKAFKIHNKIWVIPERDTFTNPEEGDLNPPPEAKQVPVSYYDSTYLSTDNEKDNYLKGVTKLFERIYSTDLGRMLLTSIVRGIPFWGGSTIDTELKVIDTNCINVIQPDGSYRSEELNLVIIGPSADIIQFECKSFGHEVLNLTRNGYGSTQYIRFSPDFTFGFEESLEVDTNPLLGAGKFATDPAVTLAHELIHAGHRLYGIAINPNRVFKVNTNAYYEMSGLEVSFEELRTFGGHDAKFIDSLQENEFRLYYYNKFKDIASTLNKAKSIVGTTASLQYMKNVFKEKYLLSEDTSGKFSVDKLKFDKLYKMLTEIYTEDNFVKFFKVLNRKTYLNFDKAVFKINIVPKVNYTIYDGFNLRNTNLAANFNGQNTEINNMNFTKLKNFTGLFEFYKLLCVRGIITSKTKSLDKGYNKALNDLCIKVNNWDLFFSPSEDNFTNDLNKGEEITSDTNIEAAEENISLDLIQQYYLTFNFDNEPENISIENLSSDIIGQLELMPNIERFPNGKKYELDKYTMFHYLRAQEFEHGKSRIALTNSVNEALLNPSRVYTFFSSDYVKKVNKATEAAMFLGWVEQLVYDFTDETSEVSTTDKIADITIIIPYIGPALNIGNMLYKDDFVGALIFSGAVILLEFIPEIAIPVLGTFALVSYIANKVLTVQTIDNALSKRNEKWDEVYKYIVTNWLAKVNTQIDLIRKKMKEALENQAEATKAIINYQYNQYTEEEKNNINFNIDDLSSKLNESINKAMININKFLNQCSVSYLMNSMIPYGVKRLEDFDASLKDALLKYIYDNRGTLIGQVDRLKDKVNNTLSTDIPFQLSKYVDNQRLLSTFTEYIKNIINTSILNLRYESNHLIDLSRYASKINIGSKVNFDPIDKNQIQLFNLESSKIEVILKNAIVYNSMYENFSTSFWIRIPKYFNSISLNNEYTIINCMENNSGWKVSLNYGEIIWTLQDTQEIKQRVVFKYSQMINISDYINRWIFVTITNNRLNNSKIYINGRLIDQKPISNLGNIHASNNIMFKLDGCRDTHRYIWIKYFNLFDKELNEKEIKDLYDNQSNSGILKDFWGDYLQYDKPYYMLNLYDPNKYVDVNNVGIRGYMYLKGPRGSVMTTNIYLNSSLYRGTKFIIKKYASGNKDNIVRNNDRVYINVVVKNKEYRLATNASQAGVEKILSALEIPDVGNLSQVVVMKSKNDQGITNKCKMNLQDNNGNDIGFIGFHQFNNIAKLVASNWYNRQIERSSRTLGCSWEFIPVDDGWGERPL
# Chain of Beta-2 adrenergic receptor (Homo sapiens) (P07550 whole entry, looked up): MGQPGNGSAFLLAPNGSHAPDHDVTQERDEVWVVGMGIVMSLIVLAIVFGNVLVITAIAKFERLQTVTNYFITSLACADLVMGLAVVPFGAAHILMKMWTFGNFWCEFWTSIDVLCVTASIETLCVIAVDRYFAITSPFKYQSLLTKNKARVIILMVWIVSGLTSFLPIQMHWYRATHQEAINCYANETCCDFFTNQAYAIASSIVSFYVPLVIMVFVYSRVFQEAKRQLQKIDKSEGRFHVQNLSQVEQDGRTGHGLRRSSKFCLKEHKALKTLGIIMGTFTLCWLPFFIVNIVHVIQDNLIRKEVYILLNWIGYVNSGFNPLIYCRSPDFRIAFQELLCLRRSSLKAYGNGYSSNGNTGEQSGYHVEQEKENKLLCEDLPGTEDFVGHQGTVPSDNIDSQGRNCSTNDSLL
# Chain of ATP-binding cassette sub-family B member 6 (Homo sapiens) (Q9NP58 whole entry, looked up): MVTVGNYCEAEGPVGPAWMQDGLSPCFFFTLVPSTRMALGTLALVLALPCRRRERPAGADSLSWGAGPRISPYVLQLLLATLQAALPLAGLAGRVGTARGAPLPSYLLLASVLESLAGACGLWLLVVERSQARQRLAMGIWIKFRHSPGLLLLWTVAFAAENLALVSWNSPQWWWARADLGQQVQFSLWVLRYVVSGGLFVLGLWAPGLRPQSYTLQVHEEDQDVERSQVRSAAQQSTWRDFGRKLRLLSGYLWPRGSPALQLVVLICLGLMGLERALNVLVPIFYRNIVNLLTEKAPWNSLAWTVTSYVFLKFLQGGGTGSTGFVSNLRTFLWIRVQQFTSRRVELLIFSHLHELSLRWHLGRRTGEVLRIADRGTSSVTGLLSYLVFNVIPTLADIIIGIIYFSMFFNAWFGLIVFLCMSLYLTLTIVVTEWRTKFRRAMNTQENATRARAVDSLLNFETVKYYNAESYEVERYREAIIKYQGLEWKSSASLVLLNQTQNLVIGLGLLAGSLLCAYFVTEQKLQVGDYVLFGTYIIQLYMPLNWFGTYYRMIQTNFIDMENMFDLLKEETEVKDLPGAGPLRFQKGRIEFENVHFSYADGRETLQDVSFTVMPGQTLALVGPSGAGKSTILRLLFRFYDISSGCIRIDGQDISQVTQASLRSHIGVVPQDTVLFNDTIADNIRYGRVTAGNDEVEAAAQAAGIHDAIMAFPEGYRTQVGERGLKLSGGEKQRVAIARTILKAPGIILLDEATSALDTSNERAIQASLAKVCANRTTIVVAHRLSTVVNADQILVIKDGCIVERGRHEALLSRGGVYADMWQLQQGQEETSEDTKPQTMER
# Chain of AP-2 complex subunit beta (Homo sapiens) (P63010 whole entry, looked up, one chain of several): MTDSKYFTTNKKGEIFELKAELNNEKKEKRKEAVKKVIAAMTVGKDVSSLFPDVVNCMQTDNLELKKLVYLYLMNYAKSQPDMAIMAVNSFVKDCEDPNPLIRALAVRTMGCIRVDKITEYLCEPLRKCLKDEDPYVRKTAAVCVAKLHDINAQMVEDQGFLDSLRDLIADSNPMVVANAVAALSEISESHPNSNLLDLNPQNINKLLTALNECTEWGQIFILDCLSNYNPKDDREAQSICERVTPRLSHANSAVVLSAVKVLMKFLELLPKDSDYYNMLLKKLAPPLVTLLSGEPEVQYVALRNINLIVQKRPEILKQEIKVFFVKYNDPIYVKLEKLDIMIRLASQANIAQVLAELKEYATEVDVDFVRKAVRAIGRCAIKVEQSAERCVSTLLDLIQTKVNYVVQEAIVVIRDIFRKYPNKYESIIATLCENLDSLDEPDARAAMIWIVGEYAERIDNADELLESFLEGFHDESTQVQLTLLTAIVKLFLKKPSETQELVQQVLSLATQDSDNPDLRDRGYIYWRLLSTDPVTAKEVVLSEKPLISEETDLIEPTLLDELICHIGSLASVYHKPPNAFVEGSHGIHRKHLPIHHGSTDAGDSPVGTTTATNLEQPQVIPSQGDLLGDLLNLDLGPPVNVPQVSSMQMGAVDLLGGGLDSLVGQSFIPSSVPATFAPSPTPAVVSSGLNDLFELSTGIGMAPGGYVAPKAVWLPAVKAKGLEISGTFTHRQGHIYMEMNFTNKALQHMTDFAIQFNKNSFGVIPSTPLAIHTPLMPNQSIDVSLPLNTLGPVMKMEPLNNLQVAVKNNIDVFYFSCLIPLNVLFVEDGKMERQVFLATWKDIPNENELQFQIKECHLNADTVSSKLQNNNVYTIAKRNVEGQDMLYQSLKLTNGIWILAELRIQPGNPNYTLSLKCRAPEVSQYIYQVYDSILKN
# Chain of Lethal factor (Bacillus anthracis) (P15917 whole entry, looked up): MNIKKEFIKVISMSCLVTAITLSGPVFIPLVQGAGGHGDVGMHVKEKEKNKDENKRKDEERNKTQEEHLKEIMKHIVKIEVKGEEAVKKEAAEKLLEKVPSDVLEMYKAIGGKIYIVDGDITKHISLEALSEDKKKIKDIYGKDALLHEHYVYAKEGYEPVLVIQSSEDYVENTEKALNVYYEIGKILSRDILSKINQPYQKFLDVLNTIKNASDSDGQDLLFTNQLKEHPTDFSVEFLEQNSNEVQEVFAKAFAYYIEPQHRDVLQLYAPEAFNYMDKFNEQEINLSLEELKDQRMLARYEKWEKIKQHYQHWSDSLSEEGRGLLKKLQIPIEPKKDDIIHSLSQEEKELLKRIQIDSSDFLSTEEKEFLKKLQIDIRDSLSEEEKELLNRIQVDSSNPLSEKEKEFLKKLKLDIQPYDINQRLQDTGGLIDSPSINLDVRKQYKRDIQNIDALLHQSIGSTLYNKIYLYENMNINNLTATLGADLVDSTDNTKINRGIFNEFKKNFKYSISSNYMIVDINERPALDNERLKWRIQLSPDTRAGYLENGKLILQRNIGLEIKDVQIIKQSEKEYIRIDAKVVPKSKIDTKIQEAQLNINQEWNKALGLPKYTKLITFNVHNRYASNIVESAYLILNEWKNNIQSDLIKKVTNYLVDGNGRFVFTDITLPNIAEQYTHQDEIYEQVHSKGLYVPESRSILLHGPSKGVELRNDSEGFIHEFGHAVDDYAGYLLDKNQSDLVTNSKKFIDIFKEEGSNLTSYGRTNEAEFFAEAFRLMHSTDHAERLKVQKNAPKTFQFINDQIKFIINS
# Chain of Beta-adrenergic receptor kinase 1 (Homo sapiens) (P25098 whole entry, looked up): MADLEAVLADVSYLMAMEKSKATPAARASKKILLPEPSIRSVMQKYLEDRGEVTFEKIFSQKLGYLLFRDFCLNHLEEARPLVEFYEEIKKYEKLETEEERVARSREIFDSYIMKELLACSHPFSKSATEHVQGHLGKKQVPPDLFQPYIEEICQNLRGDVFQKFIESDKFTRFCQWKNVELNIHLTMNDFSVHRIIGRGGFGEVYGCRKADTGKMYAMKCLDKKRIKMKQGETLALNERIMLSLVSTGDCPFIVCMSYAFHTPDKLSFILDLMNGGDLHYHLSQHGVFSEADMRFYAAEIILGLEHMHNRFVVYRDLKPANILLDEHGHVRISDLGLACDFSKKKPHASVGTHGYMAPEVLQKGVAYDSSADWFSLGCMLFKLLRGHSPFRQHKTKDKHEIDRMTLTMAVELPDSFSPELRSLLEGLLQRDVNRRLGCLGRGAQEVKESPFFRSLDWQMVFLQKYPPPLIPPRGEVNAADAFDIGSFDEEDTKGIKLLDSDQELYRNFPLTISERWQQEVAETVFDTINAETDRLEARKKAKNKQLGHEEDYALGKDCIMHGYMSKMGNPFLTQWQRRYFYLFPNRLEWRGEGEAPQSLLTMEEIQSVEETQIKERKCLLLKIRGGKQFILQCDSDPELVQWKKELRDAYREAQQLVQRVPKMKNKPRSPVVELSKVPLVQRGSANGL
Compound,percent of DMSO control GFP [1],GFP response vs DMSO [2],percent response of DMSO control [3],GFP response vs DMSO [4],"GFP response, % of DMSO [5]",double positive events [6] [%],vesicle binding response [6],inhibition [7],superoxide response (% of plate) [8],aptamer binding inhibition [9],response [10],inhibition [11],response [12],binding (% of control) [13],inhibition [14],inhibition [15],inhibition [16],efflux inhibition (fraction of control) [17],inhibition [18],differentiation response [19]
OC1CCCCC1N1CCC(c2ccccc2)CC1 (stereo not given),92.8% (inactive),133% (inactive),91.3% (inactive),70.4% (inactive),89.4% (inactive),62.4,171% (inactive),5.49% (inactive),110% (inactive),3% (inactive),-8.3% (inactive),-5.17% (inactive),2.23% (inactive),127% (inactive),8.9% (inactive),-1% (inactive),6.3% (inactive),0.52 (active),15% (inactive),-1.64% (inactive)
CC(=O)c1ccc(-c2ccccc2)cc1,97% (inactive),120% (inactive),110% (inactive),84.7% (inactive),103% (inactive),63.6,339% (inactive),-15.8% (inactive),96.8% (inactive),-3% (inactive),9.21% (inactive),-0.36% (inactive),1% (inactive),108% (inactive),-2.6% (inactive),-1.2% (inactive),-1.9% (inactive),-0.06 (inactive),14% (inactive),4.91% (inactive)
NC(=O)CN1CCCC1=O,95% (inactive),113% (inactive),118% (inactive),73.2% (inactive),91% (inactive),54.5,191% (inactive),3.55% (inactive),95.8% (inactive),-4% (inactive),-20.5% (inactive),-5.52% (inactive),0.81% (inactive),105% (inactive),1.5% (inactive),0.4% (inactive),1.1% (inactive),-0.09 (inactive),4% (inactive),-1.64% (inactive)
O=C1NC(=O)C2(Cc3ccccc3N3CCCC32)C(=O)N1c1ccc(Cl)cc1 (stereo not given),106% (inactive),88.8% (inactive),101% (inactive),93.3% (inactive),97.5% (inactive),64.8,186% (inactive),14.1% (inactive),104% (inactive),6% (inactive),-5.5% (inactive),-2.86% (inactive),0.31% (inactive),100% (inactive),-0.7% (inactive),0.8% (inactive),0.9% (inactive),0.24 (inactive),12% (inactive),1.22% (inactive)
O=c1[nH]c(=S)n(-c2ccccc2)c(O)c1/C=N/N1CCCCC1c1cccnc1 (stereo not given),101% (inactive),100% (inactive),90.8% (inactive),84.8% (inactive),93% (inactive),64,885% (inactive),-37.8% (inactive),100% (inactive),4% (inactive),0.69% (inactive),1.04% (inactive),4.77% (inactive),100% (inactive),-0.8% (inactive),0.8% (inactive),-6.8% (inactive),-0.04 (inactive),0% (inactive),4.15% (inactive)
CN1CC[C@@]23CCCC[C@@H]2[C@@H]1Cc1ccc(O)cc13,99.4% (inactive),110% (inactive),96.6% (inactive),98.6% (inactive),100% (inactive),60.4,47.7% (inactive),-0.45% (inactive),109% (inactive),-1% (inactive),2.76% (inactive),9.83% (inactive),-1.79% (inactive),92% (inactive),-10% (inactive),-1.6% (inactive),-1.3% (inactive),-0.07 (inactive),2% (inactive),3.18% (inactive)
CCOC(=O)c1cc2c(cn1)[nH]c1ccccc12,98.4% (inactive),103% (inactive),103% (inactive),105% (inactive),94.5% (inactive),59.3,102% (inactive),-7.79% (inactive),96.2% (inactive),3% (inactive),-5.72% (inactive),-6.1% (inactive),-1.17% (inactive),98.5% (inactive),2.3% (inactive),0.5% (inactive),-1.3% (inactive),-0.39 (inactive),-6% (inactive),-1.65% (inactive)
C[N+](C)(C)Cc1ccccc1,103% (inactive),105% (inactive),106% (inactive),109% (inactive),110% (inactive),64.9,147% (inactive),-14.5% (inactive),89.2% (inactive),-1% (inactive),-3.98% (inactive),3.88% (inactive),-0.83% (inactive),103% (inactive),1.5% (inactive),0.6% (inactive),4.6% (inactive),0.245 (inactive),1% (inactive),-14.8% (inactive)

# Reference: PubChem BioAssay
